High-throughput results: PubChem BioAssay, Johns Hopkins Ion Channel Center
ANO1 activ = TMEM16A chloride channel activators or potentiators, primary screen, cell-based, HTS; HEK293 TMEM16A/YFP-H148Q/I152L, iodide quench fluorescence; active compounds read low; actives 0.3% (n = 340,000); B-score at 10 µM; Anoctamin-1 (Mus musculus), Q8BHY3;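 active = fluorescence-ratio B-score plate-corrected deviation score at least 3 library SD below zero, with starting fluorescence score within 5 deviations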;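 note: channel opened by trigger with iodide after compound preincubation; score built on the fluorescence ratio of max minus min over baseline; more negative score means more quench and so TMEM16A activation or potentiation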
Kir21 inh = inhibitors of mouse Kir2.1 inward-rectifier potassium channel. Inward rectifier potassium channel 2 (Mus musculus), P35561. HEK293-Kir2.1, FluxOR thallium flux fluorescence; active compounds read low. B-score at 10 µM. actives 0.85% (n = 310,000). AID 1672, 2009;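 active = fluorescence ratio B-score at or below minus 3 SD of library scores, with starting-brightness B-score within 2 SD, cut at about -4.2 in these data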;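 note: channel flux triggered by added potassium and thallium sulfate stimulus; B-score of peak minus minimum fluorescence over baseline after thallium stimulus; more negative B-score means stronger Kir2.1 block with less thallium influx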
Target sequence (P35561 whole entry, looked up): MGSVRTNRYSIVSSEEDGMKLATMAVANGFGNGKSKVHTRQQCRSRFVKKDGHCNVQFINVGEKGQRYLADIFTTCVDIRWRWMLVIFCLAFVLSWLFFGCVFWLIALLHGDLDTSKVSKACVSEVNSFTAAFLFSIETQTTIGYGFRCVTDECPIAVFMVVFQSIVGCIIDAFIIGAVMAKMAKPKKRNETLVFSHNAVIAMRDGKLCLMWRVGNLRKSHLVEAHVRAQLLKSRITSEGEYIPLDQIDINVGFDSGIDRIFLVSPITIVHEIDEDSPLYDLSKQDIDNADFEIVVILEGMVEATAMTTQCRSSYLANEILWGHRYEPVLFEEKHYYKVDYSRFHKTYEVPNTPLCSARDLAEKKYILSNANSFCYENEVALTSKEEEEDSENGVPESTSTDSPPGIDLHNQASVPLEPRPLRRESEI
KCNK3 inh = human KCNK3 channel inhibitors, primary screen, CHO cells, FluxOR thallium flux, B-score; FluxOR fluorescence; active compounds read low; AID 602410, 2012; B-score at 10 µM; Potassium channel subfamily K member 3 (Homo sapiens), O14649; actives 0.84% (n = 340,000);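 active = B-score under library mean minus 4 SD, starting fluorescence ratio at most library mean plus 5 SD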;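 note: more negative B-score means stronger inhibition of thallium flux through KCNK3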
KCNK9 block = KCNK9 potassium channel inhibitors, primary screen, HEK293 cells, thallium flux; FluxOR thallium flux fluorescence; active compounds read low; B-score at 10 µM; Potassium channel subfamily K member 9 (Homo sapiens), Q9NPC2; actives 1.2% (n = 310,000);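 active = ratio B-score over 3 SD below the library mean, with starting fluorescence within 5 SD of its mean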;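 note: negative B-score means less thallium flux so channel inhibition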
ANO1 block = TMEM16A chloride channel inhibitors, primary screen, cell-based, HTS. actives 1.2% (n = 310,000). Anoctamin-1 (Mus musculus), Q8BHY3. HEK293 TMEM16A/YFP iodide influx fluorescence, ionomycin. normalized B-score (activity score, 25-100; higher = stronger inhibition) at 10 µM;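 active = ratio plate-corrected score three or more library SD toward inhibition, starting fluorescence score within five deviations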;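 note: score derived from kinetic fluorescence span divided by baseline fluorescence per well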
KCNK3 confirm = retest of human KCNK3 channel inhibitors, confirmation, CHO cells, FluxOR thallium flux, triplicate; ratio percent of control, % at 10 µM; actives 99% (n = 2,400); shares compounds with KCNK3 inh; AID 651638, 2012; FluxOR fluorescence; 0% buffer, 100% carvedilol maximal block;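 active = ratio percent of control, averaged over triplicates, above buffer control mean plus 5 SD, cut at about 64% in these data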;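 note: ratio is the fluorescence rise from min to max over baseline after thallium stimulus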
KCNK3 uninduced = thallium flux inhibition in non-induced cells, primary screen, counter-screen for KCNK3 inhibitor project, cell-based, non-induced KCNK3 line, FluxOR thallium, triplicate; shares compounds with KCNK3 inh; thallium flux ratio (lower = more inhibition) at 10 µM; actives 40% (n = 2,400); non-induced KCNK3 parental cells; active compounds read low;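 active = thallium flux ratio, averaged over three wells, more than 5 SD below the buffer control mean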;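 note: host cells are CHO cells without KCNK3 induction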
A number is an active result; n = inactive; x = no result given. This is a sample that favours compounds with a hit; in the whole collection about 3.5% have one here.

SMILES	ANO1 activ	Kir21 inh	KCNK3 inh	KCNK9 block	ANO1 block	KCNK3 confirm	KCNK3 uninduced
COCCNC(=O)c1ccccc1NC(=O)Cc1ccccc1[N+](=O)[O-]	n	n	-9.87	n	n	n	n
O=C(Nc1ccc2c(c1)Cc1ccccc1-2)c1cc2ccccc2o1	n	n	n	n	n	x	x
CC(=O)c1c(C)[nH]c(C(=O)CN2C(=O)NC(CCc3ccccc3)C2=O)c1C (stereo not drawn)	n	n	n	n	n	x	x
CCC(C)c1ccc(NC(=O)Nc2cccnc2)cc1 (stereo not drawn)	n	n	-9.71	n	n	118.7	0.148
CCOC(=O)C1=C(C)N(C)C(=O)NC1c1cc2c(cc1[N+](=O)[O-])OCO2 (stereo not drawn)	n	n	n	n	n	x	x
CC1C(=O)N2CCCc3cc(NC(=O)c4ccccc4Br)cc1c32 (stereo not drawn)	n	n	n	n	n	x	x
CCOc1cc(/C=N/NC(=O)C(O)(c2ccccc2)c2ccccc2)ccc1OC(=O)c1ccco1	n	n	-8.8	n	n	83	n
Cc1ccc(-c2ccc(OC(=O)c3ccc(=O)[nH]c3)c(C)c2)cc1	n	n	n	n	n	x	x
O=C(c1ccc(COc2ccc(Cl)cc2)o1)N1CCN(Cc2ccc3c(c2)OCO3)CC1	n	n	-9.8	n	25	146.0	0.113
O=S(=O)(NCCc1ccc(Cl)cc1)c1cccc2cccnc12	n	n	n	n	n	x	x
CCCCC(=O)Nc1cccc(-c2cn3ccsc3n2)c1	n	n	n	n	n	x	x
COc1cc(/C=C/C(=O)O)cc(S(=O)(=O)Nc2ccccc2Cl)c1OC	n	n	n	n	n	x	x
Cc1cc(Cl)ccc1OCC(=O)N(Cc1cccs1)C1CCS(=O)(=O)C1 (stereo not drawn)	n	n	-9.9	n	n	59	0.16
Cc1cc(SCC(=O)N/N=C/c2ccc(O)cc2O)nc2ccccc12	n	n	-12	n	n	147	0.1
COc1ccc(CCNC(=O)CSc2cn(Cc3ccccc3)c3ccccc23)cc1OC	n	n	n	n	n	x	x
COCCNC(=O)c1cc2nc(-c3ccc(F)cc3)cc(C(F)(F)F)n2n1	n	n	n	n	n	x	x
O=C(OCC#CCSc1nc2ccccc2o1)c1cc2ccccc2o1	n	n	-11	n	n	105	0.15
CC1CCCN(CCCN2C(=O)C3C(C(=O)Nc4cccc(Cl)c4)C4C=CC3(O4)C2C(=O)NC2CCCCC2)C1 (stereo not drawn)	n	n	n	n	n	x	x
O=C(CSc1cn(CCNC(=O)c2ccccc2)c2ccccc12)NCc1ccco1	n	n	n	n	n	x	x
CCOc1ccc(C(=O)n2cc(C(=O)OC)c3ccccc32)cc1	n	n	-10.2	n	n	116.0	0.147
CSc1ccc(C2Nc3cccc4cccc(c34)N2)cc1	n	n	-8.84	n	n	111.7	n
O=C(Nc1nnc(CCS(=O)(=O)c2ccc(Br)cc2)s1)c1ccc([N+](=O)[O-])cc1	n	x	n	x	n	x	x
CC(C(=O)NCC1CCCCC1)N(C)Cc1ccc(Br)cc1 (stereo not drawn)	n	n	-15	n	n	120.7	0.156
Oc1ccccc1-c1cc(C(F)(F)C(F)F)nc(-c2ccccc2)n1	n	n	n	n	n	x	x
Cc1cccc(-n2c(SCc3ccc([N+](=O)[O-])cc3)nnc2-c2c[nH]c3ccccc23)c1	n	n	-10.9	n	n	107.7	0.155
O=C(NC1CCN(Cc2ccccc2)CC1)c1cc(S(=O)(=O)N2CCOCC2)ccc1Cl	n	x	n	x	x	x	x
